# A selection: hits, their analogues and other compounds. The true share with any hit is near 3.5%.
# GPR151 activ: human GPR151 activation | Q8TDV0 | PathHunter beta-arrestin GPR151 cells, luminescence | activation, % at 11.2 µM | actives 1% (n = 650,000) | AID 1508602; in the data active means activation above about 4.9%;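 further: 0% = median of compound wells and 100% = cells with positive control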
# FBW7 act: activators of human E3 ligase FBW7; normalized activity (activation), % at 26.1 µM; actives 0.13% (n = 650,000); AID 1259310; AlphaScreen FBW7–phospho-cyclin E peptide binding, activator screen; in the data active means normalized activity above about 1.9%;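 further: purified mutant Fbw7 with reduced substrate affinity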
# MITF primary: blocks human microphthalmia-associated transcription factor | inhibition, % at 2.6 µM | actives 0.91% (n = 650,000) | O75030 | AlphaScreen MITF homodimerization, bead proximity signal | AID 1259374; in the data active means inhibition above about 50%;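 further: 0% = vehicle wells with protein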
# Target sequence (O75030 whole entry, looked up): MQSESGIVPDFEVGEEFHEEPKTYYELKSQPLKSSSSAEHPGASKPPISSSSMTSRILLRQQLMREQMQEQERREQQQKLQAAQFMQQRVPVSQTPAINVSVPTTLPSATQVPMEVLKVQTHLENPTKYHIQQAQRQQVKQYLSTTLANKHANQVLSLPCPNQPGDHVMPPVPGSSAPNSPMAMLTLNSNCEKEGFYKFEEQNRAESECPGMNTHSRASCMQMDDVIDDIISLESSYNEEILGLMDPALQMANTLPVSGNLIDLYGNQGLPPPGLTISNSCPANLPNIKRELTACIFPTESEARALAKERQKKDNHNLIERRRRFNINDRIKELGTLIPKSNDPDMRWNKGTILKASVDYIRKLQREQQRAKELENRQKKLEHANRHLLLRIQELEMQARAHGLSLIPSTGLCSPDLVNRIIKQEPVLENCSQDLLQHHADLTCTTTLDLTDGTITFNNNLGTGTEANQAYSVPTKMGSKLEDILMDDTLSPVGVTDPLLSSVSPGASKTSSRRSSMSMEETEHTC
# TEAD-YAP inh: TEAD-YAP interaction inhibition; HEK-TIYL cells, TEAD-Gal4/YAP UAS-luciferase luminescence; inhibition, % at 9.12 µM; actives 1.4% (n = 640,000); in the data active means inhibition above about 32%;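 further: 0% = median of test compound wells and 100% = reference inhibitor wells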
# Active calls of the source: *; . = no result shown.
SMILES,GPR151 activ,FBW7 act,MITF primary,TEAD-YAP inh
O=C(NN1C(=O)C2C3C=CC(C3)C2C1=O)c1ccc(Cl)cc1Cl (stereo unspecified),0,0,12,-2
O=C1c2ccccc2C(=O)c2cc(S(=O)(=O)O)c(O)cc21,-1,-1,64*,0
O=C(Oc1cccc(NC(=O)c2ccccc2Cl)c1)c1ccc2c(c1)OCO2,2,0,-9,60*
COc1cccc(/C=N/NC(=O)c2ccc(N(C)S(=O)(=O)c3ccccc3)cc2)c1O,1,0,13,80*
CCOC(=O)C1=C(C)NC2=C(C(=O)CC(c3cccs3)C2)C1c1ccsc1 (stereo unspecified),0,0,8,55*
CCc1ccc(Nc2ncc(C(=O)OC)c3ccccc23)cc1,0,4.0*,13,-9
CCN(Cc1ccncc1)Cc1ccc2c(c1)CN(C(=O)C(C)n1cncn1)CCO2 (stereo unspecified),-1,1,13,6
O=[N+]([O-])c1cc(CN2CCN(c3cccc(C(F)(F)F)c3)CC2)c2cccnc2c1O,-1,0,100*,20
COc1cc(-c2cnc3ccc(NCc4cccs4)nn23)cc(OC)c1OC,1,0,-2,-10
COc1cccc(/C=N/NC(=O)COc2ccccc2)c1O,-1,-1,-5,2
COc1cccc(/C=N/Nc2ncnc3nc[nH]c23)c1,-3,0,8,48*
CC1CCCCC1NC(=O)CN(C)S(=O)(=O)c1ccc2nc(-c3ccccc3)[nH]c2c1 (stereo unspecified),1,0,54*,26
OCC1CCCN1c1nc(NCc2cccnc2)c2ncn(-c3ccccc3)c2n1 (stereo unspecified),2,0,-2,44*
CCOCCCn1c(=S)[nH]c2cc(C(=O)N3CCN(Cc4ccc5c(c4)OCO5)CC3)ccc2c1=O,2,0,6,43*
CC1CCCN(C(=O)C2CCN(Cc3ccccn3)CC2)C1 (stereo unspecified),3,0,18,4
Clc1nc(NC2CCCC2)c2ccccc2n1,-1,0,15,60*
CCOC(=O)C1=C(c2ccccc2)N=c2s/c(=C\c3ccc4c(c3)OCO4)c(=O)n2C1c1cc(C(C)C)c(OC)cc1C (stereo unspecified),-1,2.7*,18,-3
COCCNc1ncnc2c1cnn2-c1ccccc1,-1,0,0,-56
COc1ccc(NC(=S)NCC(O)c2ccccc2)c(OC)c1 (stereo unspecified),0,0,3,12
CN1CC(=O)N(C)C2N=CN(C)C2C1=O (stereo unspecified),1,0,-9,0
COc1ccc(-c2nc(NC3CC3)c3ncn(-c4ccsc4)c3n2)cc1,2,0,3,50*
CCN1CCN(c2cc(C)c3cc(NC(=O)c4ccc(OC)cc4OC)ccc3n2)CC1,-1,1,7,-24
CCCN1C(=O)C(=O)c2cc(Br)ccc21,0,0,-13,63*
COc1ccc(CCNC(=O)CC(=O)N/N=C/c2cccnc2)cc1OC,-1,0,-12,-4
CC1CCN(C(=O)N2c3ccccc3Sc3ccccc32)CC1,1,0,12,-4
SMILES,GPR151 activ,FBW7 act,MITF primary,TEAD-YAP inh
CSc1ccc(/C=C2\C(=O)ON=C2C)cc1,0,1,79*,-3
COc1ccc(-c2cnn3ccc(NCCO)nc23)cc1OC,0,0,-4,57*
Cn1c(N)c(C(=O)COC(=O)c2cccnc2)c(=O)n(C)c1=O,1,0,3,2
N#Cc1ccc(-c2cnc3ccc(NCCCO)nn23)cc1,0,0,-17,50*
NC(=O)C1CCN(C2=NS(=O)(=O)c3ccccc32)CC1,-2,0,-1,7
CCCCOCCCN1CC(O)=C(c2nc3ccccc3[nH]2)C1=N,0,0,12,5
CCOc1ccc(S(=O)(=O)N(C(=O)c2ccncc2)c2ccc3oc(C)c(C(=O)OC)c3c2)cc1,3,0,-8,64*
CC1(C)Oc2ccc3ccc(=O)oc3c2C/C1=N\Nc1ccccc1,-1,1,2,49*
Cn1cc(-c2ccc3cnc(Nc4ccc(-n5cnc(N6CCOCC6)n5)cc4)nc3c2-c2ccccc2)cn1,0,0,13,98*
Oc1cccc(/C=C/c2ccc3cccc(O)c3n2)c1,-4,0,6,47*
CCOC(=O)C1(CCOc2ccccc2)CCN(C(=O)NCCc2ccccc2)CC1,0,0,-8,-17
O=C(CCCc1ccccc1)Nc1cccc(N2CCC(NCCCn3cccn3)CC2)c1,-1,0,6,-11
COc1cc(Nc2nc(N3CCN(c4ccccn4)CC3)nc3c2ncn3CCN2CCCC2=O)cc(OC)c1OC,0,0,4,33*
COc1ccc(-c2cnn3ccc(NCCO)nc23)cn1,-1,0,-10,26
COc1ccc(S(=O)(=O)N2CCSC2c2cc(OC)c(OC)cc2OC)cc1 (stereo unspecified),0,0,-3,43*
C/C=C/N1C(=S)NC2(O)c3ccccc3C(=O)C12O (stereo unspecified),-1,0,15,5
Cc1ccc(C(=O)Nc2ccc(Br)cc2C(=O)O)cc1C,2,0,-2,-1
Cc1ccccc1OCC(O)CN1CCCC1 (stereo unspecified),1,0,7,19
O=C(NNC(=O)c1cccc(Cl)c1)c1ccc(F)cc1,2,0,12,-1
CCOC(=O)C1CCN(Cc2nc3cc(Cl)ccc3c(=O)[nH]2)CC1,-1,0,5,-2
CCOc1ccc(-c2nc(-c3ccccc3)no2)cc1,-3,0,13,62*
CCC(C)(C)c1ccc(OCC(=O)Nc2cccc(C(=O)O)c2)cc1,-2,0,-35,38*
COCCCNC(=O)c1cnn2c(C)c(Cc3ccc(C)cc3)c(C)nc12,0,0,8,40*
CC(C)(C)c1ccc(/C=C/C(=O)Nc2ccccn2)cc1,-2,0,-7,70*
CCOc1ccccc1OCCCCN1CCOCC1,-1,0,37,-1
SMILES,GPR151 activ,FBW7 act,MITF primary,TEAD-YAP inh
COc1ccc(N(C)S(=O)(=O)c2ccc3c(c2)oc(=O)n3C)c(OC)c1,0,0,4,-11
Cc1[nH]n(-c2ccccc2)c(=O)c1/C=N/NC(C)(C)C,-1,-1,-17,0
O=C(Nc1cc(C(F)(F)F)cc(Cl)n1)C1COc2ccccc2O1 (stereo unspecified),-1,1.9*,13,9
CC(=O)Nc1cccc(NC(=O)CSc2ccc(-c3nc4ccccc4[nH]3)cn2)c1,-4,0,-6,40*
CC(=O)CCc1oc2c(Br)cc(C)cc2c1-c1ccc(C)o1,-1,0,-2,-2
Cn1cc(-c2ccc3cnc(Nc4ccc(N5CCOCC5)nc4)nc3c2Cl)cn1,0,0,-7,51*
COc1cc(Cl)cc(/C=N\NC(=O)c2ccc3c(c2)OCO3)c1O,0,-3,10,74*
COc1cc(Nc2nccc(Nc3ccc4c(c3)OCO4)n2)cc(OC)c1OC,2,0,3,34*
CCCc1nc2ccccc2n1C(=O)CCC(=O)O,1,0,8,11
Clc1ccc(CNc2ncnc3sccc23)cc1,1,0,-3,52*
